The list is not random: actives were taken first. Their share in the collection is about 27%.
CYP2C19 inh = human CYP2C19 inhibition | P33261 | inhibition, % at 5 µM | CYP2C19 Supersomes, luciferin-H EGE luminescence, 30 min | AID 778 | actives 21% (n = 96,000);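 active = CYP2C19 inhibition above a set limit at 5 µM in the primary screen, cut at about 50% in these data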
Target sequence (P33261 whole entry, looked up): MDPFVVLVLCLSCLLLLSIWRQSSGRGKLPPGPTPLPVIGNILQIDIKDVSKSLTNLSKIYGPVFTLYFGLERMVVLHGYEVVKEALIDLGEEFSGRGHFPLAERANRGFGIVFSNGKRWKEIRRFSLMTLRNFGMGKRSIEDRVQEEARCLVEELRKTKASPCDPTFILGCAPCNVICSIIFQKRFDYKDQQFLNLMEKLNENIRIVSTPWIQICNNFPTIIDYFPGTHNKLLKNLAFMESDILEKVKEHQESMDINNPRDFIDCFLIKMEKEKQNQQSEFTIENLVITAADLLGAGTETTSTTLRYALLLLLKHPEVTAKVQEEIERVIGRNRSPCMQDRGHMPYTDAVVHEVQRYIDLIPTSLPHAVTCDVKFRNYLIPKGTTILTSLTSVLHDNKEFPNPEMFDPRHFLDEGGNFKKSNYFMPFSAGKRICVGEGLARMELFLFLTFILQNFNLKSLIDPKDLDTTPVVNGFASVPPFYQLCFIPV
CYP2C9 inhib = blocks human cytochrome P450 2C9; P11712; CYP2C9 Supersomes, luciferin-H conversion, luminescence; inhibition, % at 5 µM; actives 20% (n = 96,000); AID 777;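 active = blocking of liver enzyme CYP2C9 beyond about 50% at 5 µM, limit read from the data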
Cav32 inh = inhibitors of human Cav3.2 T-type calcium channel; Cav3.2-expressing cells, Fluo-4 calcium fluorescence FDSS; hits give low values; B-score at 10 µM; actives 4% (n = 100,000);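 active = single-dose well whose peak fluorescence ratio is a statistical outlier from its plate by either plate-standardised score or position-corrected B-score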
CYP2C9 activ = increases human cytochrome P450 2C9 activity | P11712 | activation factor at 5 µM | actives 1.4% (n = 96,000) | recombinant CYP2C9, luciferin-H conversion, luminescence; hits give high values; factor 1 = untreated enzyme, 0 = blocked;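 active = activation factor of 2 or more for CYP2C9 at a 5 µM dose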
CYP2C19 activ = cytochrome P450 2C19 (human) activation. 96,000 tested, under 10 active. recombinant CYP2C19, luciferin-H EGE luminescence; hits give high values; 0 = fully inhibited enzyme, 1 = untreated enzyme. activation factor at 5 µM. AID 1025;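 active = activation factor of at least 2 at 5 µM in the primary screen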
PTK2B oligo ant = Pyk2 (human) oligomerization antagonism | actives 0.83% (n = 99,000) | z-score (the deposit names both 25 µM and 10 µM) | Q293 cells, Pyk2 FERM NanoBiT luminescence; hits give low values | Q14289;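 active = Z-score of -3 or lower, scaled per plate to the spread of control and sample wells; inactive = z-score above -3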;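 note: negative z-score means lost luminescence so less FERM oligomerization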
Hits are given with their value; i = inactive; nt = no result shown.

SMILES	CYP2C19 inh	CYP2C9 inhib	Cav32 inh	CYP2C9 activ	CYP2C19 activ	PTK2B oligo ant
Cc1cc(=O)oc2cc(OCC(=O)NCc3ccncc3)ccc12	65	91	i	i	i	i
CC(C)(C)n1nnnc1C(c1cccs1)N(Cc1ccc(Cl)cc1)CC1CCCO1 (centres undefined)	i	i	-4.58	i	i	i
CCOc1ccc(N2C(=O)c3cccnc3C2Nc2ccc(C)cc2)cc1 (centres undefined)	i	i	i	i	i	i
CCCCn1cnc2sc3c(c2c1=N)CCCC3	59.8	i	i	i	i	i
O=C(CCCOc1ccc(Cl)cc1Cl)N/N=C\C1CCCCC1	91.5	i	i	i	i	i
O=C(N/N=C\c1ccccn1)C1COc2cc3ccccc3cc2O1 (centres undefined)	i	i	nt	i	i	i
O=C(CCN1C(=O)c2ccccc2C1=O)Nc1ccc(F)cc1	i	i	i	i	i	i
CCCOc1ccc2c3c(c(=O)oc2c1)CCCC3	59	i	nt	i	i	i
CCOc1ccc(Cl)cc1CSc1n[nH]c(CC)n1	93.6	71.9	i	i	i	i
Cc1cccc(NC(=O)c2cc(NC(=O)C3CCCCC3C(=O)O)ccc2N2CCCCC2)c1 (centres undefined)	nt	nt	-4	nt	nt	i
CSc1cccc(NC(=O)CN(c2ccc(C)cc2C)S(C)(=O)=O)c1	94.6	62.1	-7.93	i	i	i
COc1cc2c(cc1OC)C(C)=NCC2	nt	nt	i	nt	nt	nt
Cc1cccc[n+]1CC(=O)Nc1ccc([N+](=O)[O-])cc1Cl	i	i	i	i	i	i
CCOC(=O)C1CCN(Cc2cnc(Oc3ccc(N)cc3)s2)CC1	i	62	nt	i	i	i
CCOC(=O)C1=C(N)OC2=C(C(=O)CCC2)C1c1cccs1 (centres undefined)	88.2	80.2	i	i	i	i
O=CNCC(=O)NCCc1ccc(Cl)cc1	i	i	i	i	i	i
O=C(NCc1ccco1)c1cc(S(=O)(=O)N2CCCc3ccccc32)ccc1Cl	81	i	i	i	i	i
CCOC(=O)CCN(Cc1cccs1)S(=O)(=O)c1ccc(Cl)cc1	68	i	i	i	i	i
O=C(N1CCCCCC1)N1CCN(S(=O)(=O)c2ccccc2)CC1	i	i	i	i	i	i
CCN(CC)C(=O)COc1ccc(CC(=O)O)cc1OC	i	i	i	i	i	i
CCCc1ccc(OCc2ccc(C(=O)O)o2)c(OC)c1	i	i	i	i	i	i
CC1CCN(c2ccc(C(=O)NCc3cccs3)cn2)CC1	i	i	i	i	i	i
Nc1ccccc1OCCOCCOCCOc1ccccc1N	75	60	i	i	i	i
COC(=O)Cn1nnc(-c2cccc(OC)c2)n1	i	i	i	i	i	i
COc1ccc(CCn2c(SCC(=O)Nc3cc(C)on3)nc3ccsc3c2=O)cc1OC	54	60	nt	i	i	i
SMILES	CYP2C19 inh	CYP2C9 inhib	Cav32 inh	CYP2C9 activ	CYP2C19 activ	PTK2B oligo ant
COc1ccccc1N1CCN(C(=O)CSc2ncccc2-c2nc3ccccc3[nH]2)CC1	73.9	57.6	i	i	i	i
O=C(COc1ccccc1)N1CCN(C(=O)Cc2ccccc2)CC1	i	i	i	i	i	i
O=C(CS(=O)(=O)c1cccc(Cl)c1)Nc1ccccc1Cl	78	i	i	i	i	i
CN1C(=O)OC(C)(CCc2ccccc2)C1(C)O (centres undefined)	i	i	i	i	i	i
COc1cc2c(cc1OC)C[N+](C)(C)CC2	nt	nt	i	nt	nt	nt
COc1ccc(-n2c(C)c(C(C)=O)c(C(C)=O)c2C)cc1	i	i	i	i	i	i
Cc1cc(S(=O)(=O)N2CCCC2)ccc1OCC(=O)NCc1ccco1	i	50	i	i	i	i
COc1ccc(-c2cc(C(=O)N3CCOCC3)c3cc(C)ccc3n2)cc1	i	59	nt	i	i	i
O=C(NCc1ccncc1)C12CC3CC(CC(C3)C1)C2	52	i	i	i	i	i
Cc1[nH]c2ccc(-c3nnc(SCC(=O)N4CCCc5ccccc54)o3)cc2c1C	i	i	i	i	i	i
Cc1cc(NS(=O)(=O)c2ccc(NC(=O)COc3ccc(Cl)cc3)cc2)no1	i	i	nt	i	i	i
CCn1c(C(=O)NCc2cccnc2)cc2sc(Cl)cc21	99	90	nt	i	i	i
Cc1cccc2cc(CN(Cc3ccccc3)C(=O)c3cccc(F)c3)c(Cl)nc12	i	62	i	i	i	i
CCCCCCc1nc2ccccc2c(=O)n1NC(=O)c1c(O)c2c(n(CC(C)C)c1=O)CCCC2	i	i	i	i	i	i
C=CCn1c(N)c(C(=O)Nc2ccccc2OC)sc1=S	78	85	i	i	i	i
CN(NS(=O)(=O)c1ccccc1)c1nc2ccccc2nc1C(F)(F)F	99	90	-4.2	i	i	i
Cc1ccc(-c2nnn(CC(=O)N(c3ccccc3F)C(C(=O)NCC3CCCO3)c3c[nH]c4ccccc34)n2)cc1 (centres undefined)	i	75	-7.1	i	i	i
O=C(NCc1cccnc1)c1cnc2n(c1=O)CCS2	nt	nt	i	nt	nt	i
O=S(=O)(NCCO)c1cccc2cccnc12	i	i	i	i	i	nt
O=S(=O)(c1cccs1)N1CCN(C/C=C/c2ccccc2)CC1	86.4	73.7	nt	i	i	i
c1ccc2c(-n3cccn3)cccc2c1	i	i	i	i	i	i
COc1ccc(OC)c(C(=O)c2ccc(C(=O)N3CCCCC3)cc2)c1	i	72.9	i	i	i	i
CCOC(=O)C1=NN(C(=O)c2ccc(C)cc2)C(O)(c2ccc(Cl)cc2)C1 (centres undefined)	56	i	-6.3	i	i	i
COc1ccc(OC)c(-c2cc(C(=O)Nc3c(C)nn(Cc4ccccc4)c3C)no2)c1	i	i	i	i	i	i
O=C(Nc1nc(-c2ccccn2)cs1)c1ccc(Br)s1	i	i	i	i	i	i
SMILES	CYP2C19 inh	CYP2C9 inhib	Cav32 inh	CYP2C9 activ	CYP2C19 activ	PTK2B oligo ant
CC(=O)c1sc(NC(=O)c2ccco2)nc1-c1ccccc1	i	i	i	i	i	nt
COc1ccc(C(=O)NCCc2c[nH]c3ccccc23)cc1S(=O)(=O)N1CCOCC1	i	60.6	i	i	i	i
COC(=O)C1=C(C)Nc2ccc(C)cc2S1	62	i	i	i	i	nt
O=C(O)C(NC(=O)c1ccccc1)=C(Cl)Cl	nt	nt	i	nt	nt	i
O=c1c2ccccc2c(/C=N/n2cnnc2)c(O)n1-c1ccccc1	i	60.9	i	i	i	i
CCC(=NCCN1CCNCC1)C1=C(O)CC(C)(C)CC1=O	i	i	i	i	i	i
Cc1cc2oc(C(=O)NCc3ccncc3)c(C)c2cc1C	98	97	i	i	i	nt
